VP16 counter – Gal4-VP16 reporter inhibition counter-screen. Potency, µM (doses to about 53.6 µM), inactives show top-dose activity, negative = inhibition, most hits filed as inhibitors. Drosophila S2 Gal4-VP16 UAS-luciferase, luminescence, 20 h. hit rate 3.5% among 310,000;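 note: Gal4-VP16 expression switched on by copper sulfate through the metallothionein promoter; potency is the fitted concentration of half-maximal effect; % is set by controls: 0 for no effect and ±100 for the full control effect; nearly all actives have a fitted effect of over 50% in size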
SW480 rerep – induces DNA re-replication in SW480 colon adenocarcinoma cells; Potency, µM (series often up to 46.1 µM), for inactives: at the highest dose re-replication activation, hits mostly activators; hit rate 1.8% among 340,000; AID 624297; SW480 DNA re-replication, Hoechst DNA content imaging, 48 h; note: potency is the fitted concentration of half-maximal effect; % of control where 0% means no effect; nearly all actives have a fitted effect of over 55% in size
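Treated cells incubate 48 hr (37 C, 5% CO2), are stained 40 min with Hoechst, and nuclear fluorescence is enumerated; a rise in nuclei with high DNA signal marks re-replication.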
RORgamma inh – blocks mouse ROR gamma transcriptional activity | hit rate 5.4% among 310,000 | Potency, µM (doses to about 53.6 µM), for inactives: at the highest dose activity change, negative = inhibition, most hits filed as inhibitors | P51450 | Drosophila S2 Gal4-RORgamma UAS-luciferase reporter, 20 h; note: potency is the fitted concentration of half-maximal effect; % is set by controls: 0 for no effect and ±100 for the full control effect; nearly all actives have a fitted effect of over 60% in size
Target sequence (P51450 whole entry, looked up, the tested form may be a part): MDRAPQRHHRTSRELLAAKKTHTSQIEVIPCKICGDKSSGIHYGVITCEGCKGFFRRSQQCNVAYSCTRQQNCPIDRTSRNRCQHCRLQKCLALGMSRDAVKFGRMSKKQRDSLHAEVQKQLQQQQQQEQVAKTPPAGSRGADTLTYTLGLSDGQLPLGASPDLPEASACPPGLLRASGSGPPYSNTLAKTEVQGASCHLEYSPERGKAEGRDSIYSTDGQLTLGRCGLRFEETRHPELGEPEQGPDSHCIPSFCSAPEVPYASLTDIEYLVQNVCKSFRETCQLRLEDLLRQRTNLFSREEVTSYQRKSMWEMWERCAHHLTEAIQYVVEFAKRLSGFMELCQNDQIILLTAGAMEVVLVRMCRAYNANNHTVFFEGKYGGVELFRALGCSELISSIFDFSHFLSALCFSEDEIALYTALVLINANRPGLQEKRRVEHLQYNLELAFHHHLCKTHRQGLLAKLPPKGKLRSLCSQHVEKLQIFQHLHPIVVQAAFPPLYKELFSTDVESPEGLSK
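Read-out: Photinus luciferase luminescence; inhibitors lower reporter signal. Insect Schneider cells with Gal4-ROR gamma fusion under metallothionein promoter, UAS reporter; 700 uM final copper sulfate induction, 20 hr, ambient temperature.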
IL1B secr inh – inflammasome signaling inhibition, IL-1 beta readout; THP-1 LPS/ATP IL-1B secretion, AlphaLISA, 16 h; active compounds read low; activity change, % at 57.5 µM; hit rate 4.7% among 360,000; in the data active = activity change below about -50%; inconclusive = mostly about -30% to -49%; note: % is set by controls: 0 for no effect and ±100 for the full control effect
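Secreted IL-1B measured by AlphaLISA bead assay after 16 h compound exposure of THP-1 cells; compounds (final up to 57.5 uM) added 1 h before LPS (250 ng/mL) and ATP (1.25 mM) stimulation; lower signal means less secretion.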
MCF10A rerep – induces DNA re-replication in MCF 10a normal breast cells; MCF 10A DNA re-replication, Hoechst nuclear intensity, 48 h; Potency, µM (highest dose often 46.1 µM), inactives show at the top dose activity, positive = re-replication, most hits filed as activators; hit rate 2.9% among 350,000; note: potency is the fitted concentration of half-maximal effect; % of control where 0% means no effect; nearly all actives have a fitted effect of over 50% in size
* hit, by the source's call; ? = inconclusive; . = no result shown; [ ] = remark or other dose. The list is not random: actives were taken first. Their share in the collection is about 11%. Unless noted, calls come from the whole dose curve; as a rule, active = well fitted curve in the direction sought with a large enough effect; inconclusive = small, poorly fitted or top-dose-only effect, or another doubt; inactive = no such curve, though single readings can be large; an effect the other way counts as inactive or inconclusive.

SMILES | VP16 counter | SW480 rerep | RORgamma inh | IL1B secr inh | MCF10A rerep
CN1CCN(CCCNC(=O)c2ccc3c(Cl)c4c(nc3c2)CCCC4)CC1 | -9.3% | ? | -0.1% | -55.9* | -9.9%
Cc1cccc(/C=N/NC(=O)Cc2ccc(Cl)cc2)c1O | 1µM* | ? | 1.12µM* | 98.3 | 8.7%
COc1ccccc1CN1CC[C@@]2(CCCN(C(=O)c3c(C)noc3C)C2)C1 | -4.3% | . | -6.0% | . | .
Cc1ccc(/C=N\Nc2nc3ccc(Cl)cc3[nH]2)o1 | 12.6µM* | -3.1%[9.22 µM] | 6.31µM* | ? | ?
Cc1nn2c(NC(C)C)c3c(nc2c1-c1ccccc1)CCC3 | 9.8% | -5.8% | 3.55µM* | ? | ?
O=C(COC(=O)/C=C/C(=O)N1CCN(c2ccccc2)CC1)NC(c1ccccc1)c1ccccc1 | ? | ? | ? | -54.4* | ?
O=C(CC[C@H]1O[C@@H](n2ccc(=O)[nH]c2=O)[C@H](O)[C@@H]1O)N1CCN(Cc2cccc3ccccc23)CC1 | . | . | . | 8.3 | .
COc1ccc(Cl)cc1S(=O)(=O)N(C)CC(=O)N1CCOCC1 | -7.1% | -0.5% | -14.5% | -17.7 | 7.7%
C[C@H](NC(=O)OCc1ccccc1)C(=O)NNC(=O)[C@H](Cc1ccccc1)NC(=O)OC(C)(C)C | -15.4% | -5.0% | 1.9% | 7.0 | -11.8%
O=C1CCCC2=C1C(c1ccccc1)C1C(=O)c3ccccc3C1=N2 (stereo unspecified) | ? | -2.4% | ? | -18.2 | -3.8%
COc1cccc(C(=O)N2N=C(c3cccc(OC)c3)CC2(O)C(F)(F)F)c1 (stereo unspecified) | -18.2% | ? | 11.2µM* | -2.5 | 29.5%
Cc1nnc(SCc2ccc(Cl)cc2)nc1/C=C/N(C)C | 17.2% | -4.9% | 22.8% | 3.0 | 18.4µM*
Cc1ccc(CCNC(=O)CCCn2nc(C)c3c(C)n(-c4ccc(C)cc4)nc3c2=O)cc1 | -12.3% | -2.8% | 3.8% | -3.7 | 10.8%
CCNc1nc(=S)nc(NC(C)C)[nH]1 | 12.6µM* | -1.6% | 10µM* | 7.3 | -0.5%
CSc1nsc(SC)c1-c1ccc(Cl)cc1 | . | . | . | 19.4 | .
Cc1ccc(/C=C/C(=O)Nc2ccc([N+](=O)[O-])cc2)o1 | -21.0% | -9.2% | 9.0% | -10.4 | -3.3%
Cc1onc(-c2ccccc2)c1C(=O)N/N=C/C(Br)=C/c1ccccc1 | ? | 0.231µM* | 7.3% | ? | ?
Cc1ccc(/C=C/C(=O)N2CC(C)CC(C)C2)o1 (stereo unspecified) | -9.7% | 16.4µM* | 21.1% | ? | 23.1µM*
COC(=O)c1ccc2nc(-c3ccc4c(c3)OCO4)cn2c1 | ? | -3.5% | ? | -7.1 | 7.6%
CC1(c2ccccc2Cl)NC(=O)N(CC(=O)Nc2ccc(N3CCCCC3)cc2)C1=O (stereo unspecified) | . | ? | . | -10.8 | 10.7%
CCOc1ccc(-c2nnc(NC(=O)CCCOc3cccc(C)c3)o2)cc1 | ? | 0.3% | 6.31µM* | -13.9 | ?
C=CCNC(=S)NNC(=O)c1ccc(Br)cc1 | ? | -7.7% | -25.4% | 3.4 | -1.8%
Cc1cc(S(=O)(=O)NCc2cccnc2)ccc1-n1cnnn1 | 2.4% | ? | 7.3% | 15.8 | 18.4µM*
CC(C)Sc1nsc2nc(=O)c(/C=C3\C=Nc4ccccc43)c(N)n12 | -6.0% | ? | 31.9% | ? | 18.4µM*
Cc1c(Cc2ccccc2)c(=O)oc2cc(OC(C)C(=O)NCC3CCC(C(=O)O)CC3)c(Cl)cc12 (stereo unspecified) | 11.3% | -6.4% | ? | 28.7 | -0.4%
SMILES | VP16 counter | SW480 rerep | RORgamma inh | IL1B secr inh | MCF10A rerep
CCOc1ccc(C(=O)c2ccccc2C(=O)O)cc1OCC | -9.5% | -5.9% | 2.3% | 16.6 | 2.2%
COc1ccc(NC(=O)/C(=C\c2ccccc2)NC(=O)c2ccco2)cc1 | 0.9% | -3.6% | 25.4% | ? | 4.4%
Cc1nn(C)c(C(=O)NC2C3CC4CC(C3)CC2C4)c1Cl (stereo unspecified) | 4.7% | 23.1µM* | 7.3% | 22.1 | 14.6%
COc1ccc(Cc2nnc(N/N=C/c3ccc(O)cc3O)[nH]c2=O)cc1OC | -12.7% | 6.8% | 22.4% | -53.4* | ?
CCC1CCCCN1CCCNC(=O)CSc1nc2nc(C)c(Cc3ccccc3)c(C)n2n1 (stereo unspecified) | -14.5% | 0.2% | -8.4% | -67.1* | -3.1%
C=C(C)Cn1c(CCn2c3ccccc3c3ccccc32)n[nH]c1=S | 1µM* | -59.0% | ? | 19.2 | ?
CC(=O)Nc1nonc1-c1ccccc1 | 0.9% | -1.9% | -17.9% | 7.4 | -0.3%
CN(C(=O)/C=C/c1cnc2ccccc2c1)C1CCCCC1 | -26.7% | ? | ? | -57.9* | 3.9%
CCC(C)(C)n1nnnc1C(c1ccc(C)cc1)N1CCN(Cc2ccc3c(c2)OCO3)CC1 (stereo unspecified) | -2.3% | ? | -9.7% | -53.1* | 20.8%
CC(=O)C1=C(O)C(=O)N(c2nccs2)C1c1ccccc1F (stereo unspecified) | -15.1% | -14.6% | -14.5% | 28.4 | 12.4%
CC1(C)CC(=O)C(N=Nc2cc(Cl)c(Cl)c(Cl)c2)=C(O)C1 | ? | -12.5% | 25.5% | 32.1 | 11.8%
CC(=O)Nc1ccc(CN(C)c2c(C)nc3ccc(C(=O)N(C)Cc4ccco4)cn23)cc1 | . | . | . | 10.4 | .
OC[C@@H]1CN(Cc2ccncc2)C[C@H](n2cnc3c(N4CCOCC4)ncnc32)O1 | . | . | . | 34.8 | .
C=CCn1c(Cc2cccc3ccccc23)n[nH]c1=S | 11.2µM* | ? | 3.98µM* | 83.7 | -0.9%
CCN1CCCC1CN(Cc1cc2ccc(C)cc2[nH]c1=O)C(=S)Nc1ccc(OC)cc1 (stereo unspecified) | 6.2% | ? | -7.1% | -106.5* | ?
CC(=O)N(C(C)=O)c1ncnc2c1c(-c1ccc(Cl)cc1)nn2C(C)(C)C | -25.0% | 15.6% | 11.2µM* | -83.2* | ?
O=C(/C=C/c1ccccc1)c1cc(Br)ccc(=O)c1O | ? | ? | ? | -58.6* | ?
COc1ccc2nc(-c3ccccn3)[nH]c2c1 | . | -17.8% | . | -0.1 | 1.9%
COCCCNC(=S)N1CCN(c2ccccc2)CC1 | 24.2% | 0.2% | 23.6% | 27.4 | -1.1%
CC(C)(C)OC(=O)C[C@@H]1C/C=C\C[C@@H](CC(=O)N(CCO)Cc2ccccc2)C(=O)N[C@H](C(C)(C)C)COC1=O | . | -15.6% | . | 13.6 | -1.2%
COc1cc2cc(C)nc(Cc3cccc4ccccc34)c2cc1OC | -17.9% | 5.2% | ? | -8.4 | 13µM*

Assay outcomes deposited in PubChem BioAssay by National Center for Advancing Translational Sciences (NCATS).
